Calls of active or inactive are those of the source. A call without a number means that no potency is given here. The call rests on the fitted dose curve; in most records, active means well fitted curve in the direction sought with a large enough effect in the signal ratio in the repeat runs (not every such curve was filed as active); inconclusive means weak or mixed curves, or effect the other way; inactive means no such curve, though single readings can be large or run the other way; the % refers to the signal ratio.
Target: Estrogen receptor (Homo sapiens) (UniProt P03372)
Test: qHTS assay to identify small molecule antagonists of the estrogen receptor alpha (ER-alpha) signaling pathway (AID 743069)
Details: HEK293 ER-alpha-UAS-bla, beta-lactamase ratio, antagonist mode; series mostly up to 69.4 µM
From the text: National Center for Advancing Translational Sciences [NCATS]
NIH Chemical Genomics Center [NCGC]
U.S. Environmental Protection Agency [EPA]
National Institutes of Environmental Health Sciences [NIEHS]
National Toxicology Program [NTP]
U.S. Food and Drug Administration [FDA]
Estrogen receptor (ER), a nuclear hormone receptor, plays an important role in development, metabolic homeostasis and reproduction. Two subtypes of ER, ER-alpha and ER-beta have similar expression patterns with some uniqueness in both types. Endocrine disrupting chemicals (EDCs) and their interactions with steroid hormone receptors like ER causes disruption of normal endocrine function. To identify the compounds that inhibit ER signaling, an ER-alpha-UAS-bla GripTiteTM cell line (Invitrogen, Carlsbad, CA, USA) containing a beta-lactamase reporter gene under the control of an Upstream Activator Sequence (UAS) stably integrated into HEK293 cells was used to screen the Tox21 10K compound library.
Tox21 Assay Protocol Summary:
ER-alpha-bla cells were cultured in assay medium containing 2% charcoal stripped FBS overnight in the culture flasks before the assay was performed. The cells were dispensed at 5,000 cells/5 uL of assay medium per well into black wall/clear-bottom 1536-well plates using a Multidrop Combi (ThermoFisher Scientific, Waltham, MA) dispenser. After the assay plates were incubated at a 37C and 5% CO2 for 4 hr, 23 nL of compounds dissolved in DMSO, positive controls or DMSO only was transferred to the assay plate by a Pintool station (Kalypsys, San Diego, CA), followed by addition of 1 uL of 17beta-estradiol in assay medium using a Flying Reagent Dispenser (Aurora Discovery, San Diego, CA). The plates were incubated at 37C and 5% CO2 for 18 hr. Then 1 uL of LiveBLAzerTM B/G FRET substrate was added using a Flying Reagent Dispenser, the plates were incubated at room temperature for 2 hours, and fluorescence intensity was measured by an Envision plate reader (PerkinElmer, Shelton, CT).
Potency means the concentration at half of the fitted maximal effect.

Chain of Estrogen receptor (Homo sapiens) (P03372 whole entry, looked up): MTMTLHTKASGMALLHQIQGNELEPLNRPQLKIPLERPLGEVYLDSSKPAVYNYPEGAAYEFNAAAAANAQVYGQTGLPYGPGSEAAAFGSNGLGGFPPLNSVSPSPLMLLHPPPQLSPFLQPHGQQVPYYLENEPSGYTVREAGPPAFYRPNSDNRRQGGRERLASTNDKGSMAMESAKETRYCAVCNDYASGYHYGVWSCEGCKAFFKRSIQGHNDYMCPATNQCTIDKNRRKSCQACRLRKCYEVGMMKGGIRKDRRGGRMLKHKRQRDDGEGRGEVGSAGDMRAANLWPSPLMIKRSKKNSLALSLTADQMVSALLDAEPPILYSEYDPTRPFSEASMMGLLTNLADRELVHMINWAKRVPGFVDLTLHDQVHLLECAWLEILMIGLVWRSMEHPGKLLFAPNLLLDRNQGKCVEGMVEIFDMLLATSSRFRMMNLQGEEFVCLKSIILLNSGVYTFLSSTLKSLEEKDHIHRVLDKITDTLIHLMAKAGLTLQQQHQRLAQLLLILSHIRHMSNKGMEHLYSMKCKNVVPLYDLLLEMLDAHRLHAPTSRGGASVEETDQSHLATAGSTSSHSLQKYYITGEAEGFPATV

| Compound | Potency |
| --- | --- |
| CC(=O)[C@H]1CC[C@H]2[C@@H]3CC[C@H]4C[C@](C)(O)CC[C@]4(C)[C@H]3CC[C@]12C | inactive |
| O=C(NCc1cccnc1)Nc1ccc([N+](=O)[O-])cc1 | inactive |
| O=[N+]([O-])c1ccccc1CCl | inactive |
| CCCCc1c(C)nc(NCC)nc1OS(=O)(=O)N(C)C | inactive |
| O=C1C(=O)c2cccc3cccc1c23 | inactive |
| Cl/C=C\Cl | inactive |
| CC(=O)NC1CCSC1=O (stereo not given) | inactive |
| CC(=O)C(C)(C)C | inactive |
| O=C1NCN(c2ccccc2)C12CCN(CCCOc1ccc(F)cc1)CC2 | 10.7 µM [inconclusive] (active) |
| CCOP(=O)(OCC)SCCSCC | inactive |
| C=CC(=O)OCC(C)O (stereo not given) | inactive |
| O=[N+]([O-])C(Br)(CO)CO | inactive |
| [O-][Cl+]O | inactive |
| Cc1ccc(N)cc1C | inactive |
| Brc1ccc(Oc2ccccc2)cc1 | inactive |
| C=CC(=O)OCC(C)C | inactive |
| N#Cc1ccc(Cl)cc1 | inactive |
| CC1(C)CCC(Cc2ccc(Cl)cc2)C1(O)Cn1cncn1 (stereo not given) | 61.6 µM [inconclusive] (active) |
| N#CCc1ccccc1 | inactive |
| CCOP(=S)(OCC)Oc1nc(Cl)c(Cl)cc1Cl | inactive |

| Compound | Potency |
| --- | --- |
| O=C(Nc1ccccc1)Nc1ccnc(Cl)c1 | 13.8 µM [inconclusive] (active) |
| O=C(CBr)c1ccccc1 | inactive |
| Nc1ccc([N+](=O)[O-])cc1[N+](=O)[O-] | inactive |
| Cc1c(F)c(F)c(COC(=O)C2C(/C=C(\Cl)C(F)(F)F)C2(C)C)c(F)c1F (stereo not given) | inactive |
| Clc1cc(Cl)c(Cl)c(Cl)c1 | inactive |
| CS/C(C)=N/OC(=O)N(C)SN(C)C(=O)O/N=C(\C)SC | inactive |
| COP(=S)(Oc1cc(Cl)c(Br)cc1Cl)c1ccccc1 (stereo not given) | inactive |
| Cc1ccc2ccccc2c1 | inactive |
| CCOc1nc(F)cc2nc(S(=O)(=O)Nc3c(Cl)cccc3Cl)nn12 | inactive |
| ClCc1ccccc1 | inactive |
| CCCN(CCCl)c1c([N+](=O)[O-])cc(C(F)(F)F)cc1[N+](=O)[O-] | inactive |
| CCOC(=O)C(Cl)C(C)=O (stereo not given) | inactive |
| CCCCNP(N)(N)=S | inactive |
| CCC(Cl)CCl (stereo not given) | inactive |
| ClCC(Br)CBr (stereo not given) | inactive |
| CCCC(=O)Cl | inactive |
| OCCCBr | inactive |
| COCCOCCO | inactive |
| CC(=O)CCC(C)=O | inactive |
| COc1c(C(C)(C)C)cc([N+](=O)[O-])c(C)c1[N+](=O)[O-] | inactive |
